Compound activity: PubChem, Broad Institute
RAD54 inh = inhibitors of human RAD54 branch migration, primary screen, biochemical, fluorescence, single point; RAD54 Holliday junction branch migration, FAM/BHQ fluorescence; inhibition, % at 10.4 µM; actives 0.14% (n = 360,000);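 active = mean normalized replicate activity at least 40 and at least half of replicates scoring 40 or more; inconclusive = only one of the two criteria met; inactive = mean below 40 and under half of replicates reaching 40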;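 also: inhibitors cause a drop in the FAM fluorescence signal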
dFosB activator = activators of delta FosB homodimer, primary screen, biochemical, fluorescence polarization, TAMRA-CDK5 oligo, single point. Protein FosB (Mus musculus), P13346. purified delta FosB; percent of positive-control signal above neutral wells. activation, % at 25 µM. actives 0.99% (n = 340,000). AID 493131, 2011;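 active = mean activation above about 17%, with every replicate also reaching it, limit read from the data, passing the limit was not always enough; inconclusive = only one of the two conditions met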
AF4-AF9 inh = inhibitors of AF4 peptide binding to AF9, primary screen, biochemical, AlphaScreen, biotin-AF4 peptide, FLAG-AF9, single point; AID 651704, 2012; actives 0.47% (n = 350,000); inhibition, % at 10 µM; Protein AF-9 (Homo sapiens), P42568;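 active = every replicate reaching a set inhibition limit, whatever the replicate mean, cut at about 25% in these data; inconclusive = mean inhibition reaches that limit but some replicates miss it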
Target sequence (P42568 whole entry, looked up): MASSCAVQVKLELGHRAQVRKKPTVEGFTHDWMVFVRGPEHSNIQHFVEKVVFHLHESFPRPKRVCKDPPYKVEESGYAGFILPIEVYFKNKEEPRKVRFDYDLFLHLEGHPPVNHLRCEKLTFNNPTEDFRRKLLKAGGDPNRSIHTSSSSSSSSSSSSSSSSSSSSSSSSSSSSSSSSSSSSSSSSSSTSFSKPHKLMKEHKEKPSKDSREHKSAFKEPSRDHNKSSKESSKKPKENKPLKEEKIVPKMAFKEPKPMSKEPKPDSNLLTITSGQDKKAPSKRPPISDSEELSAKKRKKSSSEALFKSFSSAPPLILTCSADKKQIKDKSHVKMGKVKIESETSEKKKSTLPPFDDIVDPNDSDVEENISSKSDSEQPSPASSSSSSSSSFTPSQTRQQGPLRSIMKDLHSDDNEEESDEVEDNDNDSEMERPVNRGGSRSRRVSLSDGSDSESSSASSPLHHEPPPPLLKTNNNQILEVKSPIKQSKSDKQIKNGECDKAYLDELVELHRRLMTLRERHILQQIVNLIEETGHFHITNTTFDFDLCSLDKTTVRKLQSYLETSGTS
INS-1E GSIS act = GLuc luminescence reporter in INS-1E cells, primary screen for activators of glucose-dependent secretion of insulin | INS-1E GLuc reporter insulin secretion, 2-3 h | activation, % at 16.6 µM | actives 0.61% (n = 370,000) | AID 743287, 2014;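 active = lowest replicate activation of at least 40%, so every replicate reaches that level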
RAD52 anneal inh = RAD52 DNA annealing inhibitors, primary screen, biochemical, FRET, single point, set 2; actives 0.46% (n = 360,000); recombinant RAD52 DNA annealing, FRET fluorescence; inhibition, % at 18.7 µM; DNA repair protein RAD52 homolog (Homo sapiens), P43351; AID 651710, 2012;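 active = every replicate showing at least 50% inhibition; inconclusive = mean inhibition at least 50% but not in every replicate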
DENV2 CPE = inhibitors of DENV2 cytopathic effect, primary screen, cell-based, plate reader, single concentration | DENV2-infected cells, cytopathic effect rescue | CPE inhibition, % at 9.99 µM | actives 1.7% (n = 350,000) | AID 651640, 2012; in the data active = CPE inhibition above about 20%, passing the limit was not always enough; inconclusive = no clear call, values can overlap the other calls; tested in BHK-21 cells
Of the large screens only hits and unclear results are named; the others gave an inactive call; ! = a repeat was not active. Compounds with a hit are over-represented: about 3.1% of the library has one in this group of screens.

C[C@H](CO)N1C[C@H](C)[C@@H](CN(C)S(=O)(=O)c2ccc(F)cc2)Oc2ccc(NC(=O)Cc3cn(C)c4ccccc34)cc2CC1=O	none (no result: dFosB activator)
CCOCCCNC(=O)c1cc2c(-c3ccc(Cl)cc3)nn(C)c2s1	none
O=C(C[C@@H]1C=C[C@@H](NS(=O)(=O)c2ccc(F)cc2)[C@@H](CO)O1)N1CCC(Cc2ccccc2)CC1	none (no result: dFosB activator, DENV2 CPE)
C[C@@H]1CCCCO[C@@H](CN(C)C(=O)Nc2cccc3ccccc23)[C@H](C)CN([C@@H](C)CO)C(=O)c2cc(NS(=O)(=O)c3cn(C)cn3)ccc2O1	DENV2 CPE 21.5 (no result: dFosB activator, AF4-AF9 inh, RAD52 anneal inh)
CCC(=O)N1C[C@@H](O)COC[C@@H]2O[C@@H](CC(=O)N3CCCCC3)CC[C@H]21	none (no result: dFosB activator)
Oc1ccc(Cl)cc1CNCc1ccc(F)cc1	DENV2 CPE 23
Cc1noc(C)c1NC(=O)N[C@H]1CC[C@@H](CCNC(=O)C2CCCCC2)O[C@H]1CO	none (no result: dFosB activator)
CN(C)CCCN(C(=O)c1ccc(S(=O)(=O)N2CCc3ccccc32)cc1)c1nc2c(Cl)cccc2s1	none
C=C1N(C)c2cc([N+](=O)[O-])c(N)cc2C1(C)C	AF4-AF9 inh 47 (no result: RAD54 inh)
COc1ccc(C(=O)NCC(=O)OCC(=O)Nc2ccc(C)c(S(=O)(=O)N(C)C)c2)cc1OC	INS-1E GSIS act 68.0
O=C(CCCN1CCOCC1)c1ccc2c(c1)OCCO2	none (no result: AF4-AF9 inh, INS-1E GSIS act, RAD52 anneal inh, DENV2 CPE)
CC(=O)OCCNc1cc(Sc2nc3ccccc3[nH]2)c2nonc2c1[N+](=O)[O-]	INS-1E GSIS act 121 (no result: RAD54 inh, AF4-AF9 inh, RAD52 anneal inh, DENV2 CPE)
CCOc1ccc(NCc2cccn2-c2nnc(N3CCC(C(=O)NCCCN4CC(C)CC(C)C4)CC3)s2)cc1 (stereo unspecified)	AF4-AF9 inh 40
O=C(NCC(c1cccs1)N1CCOCC1)C1CCN(S(=O)(=O)c2cccc(C(F)(F)F)c2)CC1 (stereo unspecified)	none (no result: RAD54 inh)
Cc1noc(C)c1NC(=O)Nc1ccc2c(c1)C(=O)N([C@@H](C)CO)C[C@@H](C)[C@@H](CN(C)S(=O)(=O)c1ccccc1)OCCCC[C@H](C)O2	none (no result: dFosB activator)
C[C@H](CO)N1C[C@H](C)[C@@H](CN(C)C(=O)CCCN(C)C)OCCCC[C@H](C)Oc2ccc(NC(=O)CCCN(C)C)cc2C1=O	DENV2 CPE 85 (no result: dFosB activator)
COc1cccc(NC(=O)Cc2ccccc2)c1	none
C[C@@H]1CN([C@@H](C)CO)S(=O)(=O)c2ccc(C3=CCCCC3)cc2O[C@H]1CN(C)C(=O)C1CCC1	none (no result: dFosB activator)
CCCNC(=O)[C@@H]1c2ccccc2C(=O)N(Cc2ccccc2OC)[C@H]1c1ccc(CO)cc1	DENV2 CPE 34 (no result: dFosB activator, INS-1E GSIS act)
COc1ccc(Cc2c(-c3ccc(C)cc3)nc3c(C)cc(Br)cn23)c(C)c1	none (no result: dFosB activator)
N#Cc1c(-c2ccc(Br)cc2)cc(-c2cccnc2)nc1N	none (no result: RAD54 inh, AF4-AF9 inh, RAD52 anneal inh, DENV2 CPE)
N#C[C@H]1[C@@H](c2ccccc2C2=CCCC2)[C@H](CO)N1C(=O)C1CCCC1	DENV2 CPE 41 (no result: RAD54 inh, dFosB activator)
CC(C)c1[nH]nc2c1C(c1ccccc1)NC2=O (stereo unspecified)	INS-1E GSIS act 44 (no result: RAD54 inh, dFosB activator, AF4-AF9 inh)
O=C(Nc1cccc(Cl)c1)N1[C@@H]2CNC[C@H]1C2c1ccc(/C=C/c2ccccc2)cc1 (stereo partly specified)	RAD52 anneal inh 60! (no result: RAD54 inh, dFosB activator)
N#Cc1cccc(-c2ccc(C3[C@@H]4CN(Cc5ccccc5F)C[C@H]3N4)cc2)c1 (stereo partly specified)	RAD52 anneal inh 83.1! (no result: RAD54 inh, dFosB activator)
C[C@H]1CCCCO[C@@H](CN(C)C(=O)Nc2ccc3c(c2)OCO3)[C@@H](C)CN([C@@H](C)CO)C(=O)c2cc(NC(=O)c3ccncc3)ccc2O1	none (no result: dFosB activator)
COc1cccc(/C=C2\SC(=S)N(CCC(=O)NNC(=O)c3ccccc3OC)C2=O)c1	none (no result: RAD54 inh)
NC(=O)C1CCN(c2nc(-c3ccccc3F)cs2)CC1	none
CN1CCCCN2[C@H](CO)[C@@H](c3ccc(/C=C/c4ccccc4)cc3)[C@H]2C1	RAD52 anneal inh 53 (no result: dFosB activator)
COc1cc(/C=C/c2cccc[n+]2C)ccc1OCC(=O)Nc1cccc(Cl)c1	DENV2 CPE 25
COc1ccc2nc(NC(=O)c3ccc(F)cc3)sc2c1	none
C[C@@H]1CCCCO[C@H](CN(C)Cc2ccncc2)[C@H](C)CN([C@H](C)CO)C(=O)c2cc(NS(=O)(=O)c3ccccc3)ccc2O1	DENV2 CPE 28.0 (no result: dFosB activator)
CCCNC(=O)N1[C@@H](CO)[C@@H](c2ccc(C3=CCCC3)cc2)[C@@H]1CNC(C)=O	none (no result: dFosB activator, AF4-AF9 inh, RAD52 anneal inh)
C[C@H](CO)N1C[C@H](C)[C@@H](CN(C)C(=O)NC2CCCC2)Oc2ncc(-c3ccccc3)cc2C1=O	none (no result: dFosB activator)
CCOC(=O)c1sc2ncn(/N=C/c3ccc(O)cc3)c(=O)c2c1C	none (no result: RAD54 inh)
CN(C)c1ccc2c(c1)[C@H]1C[C@@H](CC(=O)NCc3ccc(Oc4ccccc4)cc3)O[C@H](CO)[C@H]1O2	DENV2 CPE 82 (no result: RAD54 inh, dFosB activator)
CC1CCCN(CCCOc2ccc(Br)cc2Cl)C1 (stereo unspecified)	DENV2 CPE 34 (no result: RAD54 inh)
COc1ccc(CN(C)C[C@H]2Oc3c(NC(=O)c4nc5ccccc5s4)cccc3C(=O)N([C@@H](C)CO)C[C@@H]2C)cc1	none (no result: dFosB activator)
Cc1noc(C)c1NC(=O)Nc1cccc2c1O[C@H](CN(C)Cc1ccc3c(c1)OCO3)[C@@H](C)CN([C@@H](C)CO)C2=O	DENV2 CPE 21 (no result: dFosB activator)
Nc1ccc2oc(-c3ccccc3Cl)cc(=O)c2c1O	DENV2 CPE 105 (no result: INS-1E GSIS act)
COc1cc(/C=N/NC(=O)C(C)n2nnc3ccccc32)ccc1O (stereo unspecified)	INS-1E GSIS act 53 (no result: AF4-AF9 inh, RAD52 anneal inh, DENV2 CPE)
CN1C(=O)c2cc(NC(=O)c3ccc(C#N)cc3)ccc2OC[C@H]2O[C@@H](CC(=O)NC3Cc4ccccc4C3)CC[C@@H]21	DENV2 CPE 75 (no result: dFosB activator)
CC(C)NC(=O)N(C)C[C@H]1OCCCC[C@@H](C)Oc2ccc(NS(=O)(=O)c3cn(C)cn3)cc2C(=O)N([C@@H](C)CO)C[C@@H]1C	none (no result: dFosB activator)
C[C@H](CO)N1C[C@H](C)[C@H](CN(C)C(=O)c2ccccc2)Oc2cc(C3=CCCCC3)ccc2S1(=O)=O	DENV2 CPE 93 (no result: dFosB activator)
C[C@@H]1CN([C@H](C)CO)S(=O)(=O)c2ccc(C3=CCCC3)cc2O[C@H]1CN(C)C(=O)Cc1ccncc1	none (no result: dFosB activator)
O=[N+]([O-])c1cccc(/C=N/Nc2nc(NCc3ccccc3)nc(N3CCOCC3)n2)c1	none (no result: RAD54 inh, AF4-AF9 inh, RAD52 anneal inh, DENV2 CPE)
O=C(Nc1c2ccccc2nc2ccccc12)C(Cl)(Cl)Cl	RAD54 inh 83 (no result: AF4-AF9 inh, INS-1E GSIS act, RAD52 anneal inh, DENV2 CPE)
Cn1c(=O)c2[nH]cnc2n(C)c1=O	none
COc1ccc(C(=O)CCS(=O)(=O)c2ccc(F)cc2)cc1OC	INS-1E GSIS act 60
Cc1ccc(S(=O)(=O)N(C)C[C@@H]2OCCCC[C@@H](C)Oc3ccc(NC(=O)C4CCCCC4)cc3C(=O)N([C@H](C)CO)C[C@@H]2C)cc1	none (no result: dFosB activator, AF4-AF9 inh, RAD52 anneal inh)
